These results are taken from PubChem BioAssay.

Test [1] can be described thus: binders of probe aFSTL3 on microarray, primary screen, stem cell growth factor project, biochemical, small-molecule microarray, fluorescence 635/667 (AID 1064).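 Further: measures binding of the biotinylated anti-FSTL3 antibody to printed compounds.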 The following applies: higher = more signal.
Test [2] is described as follows: binders from COS7 lysate, DM2A8 probe, primary screen, torsin A project, cell lysate, small-molecule microarray, fluorescence 635/667 (AID 1065). Particulars: higher = more signal, COS7 lysate expressing mutant human TOR1A.
The nature of test [3]: binders of probe aFGF2 on microarray, primary screen, stem cell growth factor project, biochemical, small-molecule microarray, fluorescence 635/667 (AID 1067).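 Further: measures binding of biotinylated aFGF2 protein to printed compounds on slides; z-score merges feature fluorescence and signal-to-noise across triplicate slides.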 The following applies: higher = more signal.
Test [4] can be described thus: binders of probe aFGF10 on microarray, primary screen, stem cell growth factor project, biochemical, small-molecule microarray, fluorescence 635/667 (AID 1071).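 Further: score merges 667 nm spot intensity and signal to noise from triplicate slides.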 The following applies: higher = more signal.
Test [5] has as its target Neurogenic locus notch homolog protein 2 (Homo sapiens) (UniProt Q04721). Description: Notch2 binders on small-molecule microarrays, primary screen, biochemical, small-molecule microarray, 635 nm fluorescence, stem cell growth factors (AID 1073). The following applies: Notch2 binding, higher = more signal.
For test [6], the target named is Pro-neuregulin-1, membrane-bound isoform (Homo sapiens) (UniProt Q02297). Description: NRG1 binders on small-molecule microarrays, primary screen, psychiatric disease protein project, biochemical, small-molecule microarray, fluorescence 635/667 (AID 1075).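 Further: score combines 667 nm spot fluorescence with signal to noise.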 The following applies: NRG1 binding, 635 nm fluorescence, higher = more signal.
The test system of test [7] is Neuregulin-1 EGF-like domain. Description: binders of neuregulin-1 EGF-like domain, primary screen, biochemical, small-molecule microarray, 635 nm fluorescence (AID 1081).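 Further: binding of the protein to compounds printed on small-molecule microarray slides.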 Particulars: small-molecule microarray binding, higher = more signal.
Test [8] is described as follows: FRG1 promoter luciferase signal modulators, primary screen, FRG1 inhibition for FSHD, cell-based, C2C12 myotubes, firefly/Renilla luciferase, luminescence (AID 1084). Particulars: higher = more signal, called active from +8 up or from −8 down.
Test [9] can be described thus: binders of probe aFST on microarray, primary screen, stem cell growth factor project, biochemical, small-molecule microarray, fluorescence 635/667 (AID 1086).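 Further: score merges 667 nm fluorescence with signal-to-noise of each printed compound spot.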 Particulars: higher = more signal.
Test [10] can be described thus: binders of probe aHhip on microarray, primary screen, stem cell growth factor project, biochemical, small-molecule microarray, fluorescence 635/667 (AID 1087).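 Further: score merges spot fluorescence at 667nm with spot signal to noise ratio.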 The following applies: higher = more signal.
Test [11] has as its system PRMT1 (protein arginine N-methyltransferase 1). Description: PRMT1 binders on small-molecule microarrays, primary screen, biochemical, small-molecule microarray, 635 nm fluorescence (AID 1088).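 Further: binding of Prmt1 protein to compounds spotted on small-molecule microarray slides.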 Particulars: small-molecule microarray binding, higher = more signal.
Test [12] is described as follows: yeast growth modulation, basal conditions, primary screen, YJM789 clinical isolate, OD600, 24 h (AID 1089).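 Further: growth of clinical yeast isolate S. cerevisiae YJM 789 seeded 1000 cells per well; test concentration not given here.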 The following applies: S. cerevisiae YJM789 growth, higher = more signal, called active from +8 up or from −8 down.
Test [13] can be described thus: fission yeast growth modulation, primary screen, strain 972, OD600, 24 h, no modulator (AID 1090).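 Further: basal condition with compound alone and no growth modifier present; test concentration not given here.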 Particulars: S. pombe 972 growth, higher = more signal, called active from +8 up or from −8 down.
Test [14] in a line: S. cerevisiae growth modulation with rapamycin, primary screen, strain BY4716, OD600, 96 h (AID 1091). Further: test concentration not given here. The following applies: higher = more signal, called active from +8 up or from −8 down.
For test [15], the target named is Torsin-1A-interacting protein 2 (Homo sapiens) (UniProt Q8NFQ8). Description: LULL1 binders on small-molecule microarray, primary screen, cell lysate, human LULL1 lysate, 635/667 nm fluorescence (AID 1092).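 Further: score merges per-feature 667 nm fluorescence with signal-to-noise.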 Particulars: hLULL1 lysate binding, 635 nm fluorescence, higher = more signal.
The nature of test [16]: E. coli growth modulation, two-sided OD650, primary screen, E. coli filamentation project, strain DRC41, 24 h (AID 1093).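 Further: MC1000 strain lacking acrAB efflux and sulA so SOS filamentation is blocked; test concentration not given here.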 The following applies: OD650, 24 h, higher = more signal, called active from +8 up or from −8 down.
Test [17] is described as follows: small-molecule microarray binders of probe aLefty2, primary screen, biochemical, biotinylated probe, 635/667 nm fluorescence (AID 1094).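 Further: score merges spot fluorescence near 667 nm with spot signal-to-noise ratio.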 The following applies: higher = more signal.
In test [18] the test system is Noggin (protein binding on small-molecule microarray). Description: Noggin binders on small-molecule microarray, primary screen, biochemical, 635/667 nm fluorescence (AID 1095).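 Further: score merges 667 nm feature fluorescence with signal to noise over triplicate slides.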 Particulars: 635 nm fluorescence, higher = more signal.
For test [19], the target named is Neurogenic locus notch homolog protein 3 (Homo sapiens) (UniProt Q9UM47). Description: NOTCH3 binders on small-molecule microarray, primary screen, biochemical, 635/667 nm fluorescence (AID 1096). Particulars: NOTCH3 binding, 635 nm fluorescence, higher = more signal.
Test [20] can be described thus: small-molecule microarray binders of probe aEGFR, primary screen, biochemical, biotinylated probe, 635/667 nm fluorescence (AID 1097).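 Further: probe is a biotinylated anti-EGFR antibody binding compounds printed on slides; score combines fluorescence near 667 nm and signal to noise of each spot.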 Particulars: higher = more signal.

The source made the active and inactive calls.

Sequence of Pro-neuregulin-1, membrane-bound isoform (Homo sapiens) (Q02297 whole entry, looked up, the tested form may be a part, canonical isoform): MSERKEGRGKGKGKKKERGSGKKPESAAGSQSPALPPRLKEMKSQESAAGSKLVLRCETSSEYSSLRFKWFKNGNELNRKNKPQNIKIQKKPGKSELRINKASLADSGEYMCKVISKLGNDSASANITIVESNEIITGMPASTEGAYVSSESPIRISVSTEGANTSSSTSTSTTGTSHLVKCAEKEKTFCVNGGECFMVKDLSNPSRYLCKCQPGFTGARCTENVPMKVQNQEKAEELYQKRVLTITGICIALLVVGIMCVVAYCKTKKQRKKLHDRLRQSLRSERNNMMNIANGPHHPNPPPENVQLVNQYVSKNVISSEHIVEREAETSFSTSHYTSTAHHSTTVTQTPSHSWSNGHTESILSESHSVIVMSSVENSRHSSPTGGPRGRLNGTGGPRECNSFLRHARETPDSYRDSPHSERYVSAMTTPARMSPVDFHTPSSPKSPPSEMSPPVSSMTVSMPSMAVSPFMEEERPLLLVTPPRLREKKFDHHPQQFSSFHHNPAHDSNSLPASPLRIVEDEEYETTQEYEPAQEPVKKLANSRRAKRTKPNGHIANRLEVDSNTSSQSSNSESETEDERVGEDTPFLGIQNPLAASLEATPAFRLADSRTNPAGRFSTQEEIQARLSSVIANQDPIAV
Sequence of Neurogenic locus notch homolog protein 2 (Homo sapiens) (Q04721 whole entry, looked up, canonical isoform): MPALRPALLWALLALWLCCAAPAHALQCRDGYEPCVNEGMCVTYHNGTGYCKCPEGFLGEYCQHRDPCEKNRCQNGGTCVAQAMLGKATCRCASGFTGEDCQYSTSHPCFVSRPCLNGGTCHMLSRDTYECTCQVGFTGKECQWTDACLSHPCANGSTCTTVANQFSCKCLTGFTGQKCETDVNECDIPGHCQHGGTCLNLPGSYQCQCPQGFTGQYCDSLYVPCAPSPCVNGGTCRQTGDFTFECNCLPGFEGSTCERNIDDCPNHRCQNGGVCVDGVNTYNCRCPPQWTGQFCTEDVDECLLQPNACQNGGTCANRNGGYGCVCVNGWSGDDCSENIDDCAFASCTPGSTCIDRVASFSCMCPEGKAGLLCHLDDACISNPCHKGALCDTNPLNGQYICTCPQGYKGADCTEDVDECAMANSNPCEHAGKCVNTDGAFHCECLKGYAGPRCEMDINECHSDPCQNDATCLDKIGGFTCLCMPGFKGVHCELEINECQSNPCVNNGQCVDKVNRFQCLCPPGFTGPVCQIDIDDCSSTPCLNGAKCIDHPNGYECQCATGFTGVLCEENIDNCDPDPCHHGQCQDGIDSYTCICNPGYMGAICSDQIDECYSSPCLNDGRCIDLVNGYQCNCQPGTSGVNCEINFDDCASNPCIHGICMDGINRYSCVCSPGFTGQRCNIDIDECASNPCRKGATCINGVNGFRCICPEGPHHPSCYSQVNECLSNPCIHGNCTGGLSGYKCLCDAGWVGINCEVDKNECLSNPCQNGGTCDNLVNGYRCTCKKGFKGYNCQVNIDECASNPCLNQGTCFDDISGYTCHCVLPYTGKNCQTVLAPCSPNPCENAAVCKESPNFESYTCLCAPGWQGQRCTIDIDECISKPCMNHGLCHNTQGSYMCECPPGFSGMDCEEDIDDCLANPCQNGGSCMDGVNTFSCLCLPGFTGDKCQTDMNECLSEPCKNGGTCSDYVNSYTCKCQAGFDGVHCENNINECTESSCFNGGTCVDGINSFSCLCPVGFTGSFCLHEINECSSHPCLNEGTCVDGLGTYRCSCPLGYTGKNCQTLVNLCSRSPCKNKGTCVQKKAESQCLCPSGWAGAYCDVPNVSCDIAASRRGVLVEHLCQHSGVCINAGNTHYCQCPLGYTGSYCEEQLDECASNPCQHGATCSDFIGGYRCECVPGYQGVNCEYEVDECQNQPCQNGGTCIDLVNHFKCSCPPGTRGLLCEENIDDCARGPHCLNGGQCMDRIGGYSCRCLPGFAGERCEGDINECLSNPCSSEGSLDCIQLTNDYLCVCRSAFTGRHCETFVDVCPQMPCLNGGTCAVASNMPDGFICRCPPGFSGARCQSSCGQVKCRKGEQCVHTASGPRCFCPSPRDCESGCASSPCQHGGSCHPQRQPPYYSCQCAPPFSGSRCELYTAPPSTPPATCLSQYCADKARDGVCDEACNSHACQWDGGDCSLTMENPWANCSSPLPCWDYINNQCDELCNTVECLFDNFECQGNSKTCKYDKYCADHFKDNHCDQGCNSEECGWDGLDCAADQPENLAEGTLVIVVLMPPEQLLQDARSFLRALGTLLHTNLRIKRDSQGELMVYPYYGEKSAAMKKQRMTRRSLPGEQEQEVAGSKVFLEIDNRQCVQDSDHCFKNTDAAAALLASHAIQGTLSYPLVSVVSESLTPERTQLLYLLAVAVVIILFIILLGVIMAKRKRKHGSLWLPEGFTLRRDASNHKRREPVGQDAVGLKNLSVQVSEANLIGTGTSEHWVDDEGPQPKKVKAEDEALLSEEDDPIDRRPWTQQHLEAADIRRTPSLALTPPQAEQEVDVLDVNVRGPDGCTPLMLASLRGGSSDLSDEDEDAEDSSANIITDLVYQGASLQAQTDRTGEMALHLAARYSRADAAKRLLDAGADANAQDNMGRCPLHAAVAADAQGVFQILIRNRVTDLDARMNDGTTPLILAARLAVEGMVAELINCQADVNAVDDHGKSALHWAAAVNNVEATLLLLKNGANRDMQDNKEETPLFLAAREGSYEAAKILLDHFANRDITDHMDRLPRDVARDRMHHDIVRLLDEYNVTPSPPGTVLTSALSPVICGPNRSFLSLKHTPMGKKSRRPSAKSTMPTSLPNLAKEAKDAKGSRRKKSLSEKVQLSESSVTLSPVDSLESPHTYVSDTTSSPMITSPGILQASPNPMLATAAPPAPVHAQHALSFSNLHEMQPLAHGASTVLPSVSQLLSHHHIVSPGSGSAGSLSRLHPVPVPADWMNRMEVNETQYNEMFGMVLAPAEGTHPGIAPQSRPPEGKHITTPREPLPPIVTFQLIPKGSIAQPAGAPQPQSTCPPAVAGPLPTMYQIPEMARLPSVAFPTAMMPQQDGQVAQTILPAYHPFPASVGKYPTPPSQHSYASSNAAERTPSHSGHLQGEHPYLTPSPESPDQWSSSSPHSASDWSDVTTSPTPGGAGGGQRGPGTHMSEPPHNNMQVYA
Sequence of Torsin-1A-interacting protein 2 (Homo sapiens) (Q8NFQ8 whole entry, looked up): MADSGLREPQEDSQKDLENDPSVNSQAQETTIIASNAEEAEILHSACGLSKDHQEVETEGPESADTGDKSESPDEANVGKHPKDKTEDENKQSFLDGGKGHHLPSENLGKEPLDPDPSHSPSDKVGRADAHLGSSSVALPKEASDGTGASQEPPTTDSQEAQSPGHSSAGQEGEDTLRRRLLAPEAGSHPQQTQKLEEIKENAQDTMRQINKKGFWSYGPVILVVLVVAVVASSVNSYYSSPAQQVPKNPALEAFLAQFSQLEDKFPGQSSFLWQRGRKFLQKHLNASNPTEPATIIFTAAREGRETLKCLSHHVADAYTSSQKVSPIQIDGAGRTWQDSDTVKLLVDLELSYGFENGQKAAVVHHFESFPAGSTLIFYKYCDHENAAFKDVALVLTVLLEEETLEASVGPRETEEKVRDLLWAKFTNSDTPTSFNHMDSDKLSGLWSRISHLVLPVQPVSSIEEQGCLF

In the case of `C=C(CCCC)/C(=C/C[C@H](OC(=O)c1ccncc1)c1ccccc1OCCO)c1cnc2ccccc2c1`, the composite z-score was -0.345 in test [1]; 1.04 in test [2]; -0.0544 in test [3]; 0.706 in test [4]; 0.965 in test [5]; 0.424 in test [6]. The composite z-score was 1.05 in [7]; 0.228 in test [9]; 0.126 in test [10]; 1.55 in test [11]; 1.34 in test [15]; -0.217 in [17]. Moreover, the composite z-score in test [18] is 1.27; in test [19], 1.13; in [20], -0.111. The z-score in test [8] was -0.756 (inactive); in [12], -1.73 (inactive); in [13] it was -1.14 (inactive); in test [14], 3.47 (inactive); in [16], -0.0552 (inactive).

On to `CC1CC/C=C\[C@H]2OC34C=CCN(Cc5ccccc5)C(=O)[C@H]3N(CCCO)C(=O)[C@@H]4C2C(=O)O1` (stereo not given in full), for which the composite z-score was 0.291 in test [1]; 0.141 in test [2]; -0.118 in test [3]; -0.365 in test [4]; -0.557 in test [5]; 0.909 in test [6]. Moreover, the composite z-score in test [7] is 1.48; in test [9], -0.662; in test [10], -0.0645; in [11] it was 0.398; in test [15], 1.97; in test [17], -0.254. The composite z-score in test [18] is -1.12; in test [19], -0.106; in [20] it was -0.283. In addition, the z-score in [8] is 0.242 (inactive); in [12] it was -1.7 (inactive); in [13], -1.25 (inactive); in test [14], -0.807 (inactive); in [16], 0.56 (inactive).

As for `COc1cc2c(cc1OC)CN(C(=O)[C@H]1[C@@H]3C(=O)O[C@@H](c4ccccc4)[C@@H](c4ccccc4)N3[C@@H](c3ccc(O)cc3)[C@]13C(=O)Nc1ccccc13)CC2`, the composite z-score was 0.418 in [1]; 0.814 in [2]; -0.0282 in [3]; 0.681 in test [4]; -0.0554 in test [5]; 1.41 in test [6]. In addition, the composite z-score in [7] was 1.38; in test [9], -0.0422; in [10], 0.0129; in test [11], 1.27; in test [15], 2.32; in test [17], -0.139. Further, the composite z-score in test [18] was 0.0366; in test [19], 0.518; in test [20], -0.191. Also, the z-score was -1.09 (inactive) in test [8]; 1.16 (inactive) in test [12]; 0.536 (inactive) in test [13]; 1.74 (inactive) in test [14]; -0.204 (inactive) in [16].

As to `C=CCOC(=O)[C@@H]1[C@H]2C(=O)O[C@H](c3ccccc3)[C@H](c3ccccc3)N2[C@H](c2ccc(OCCOC(=O)[C@H]3C[C@H]4C(=O)N5CCC[C@H]5C(=O)N4[C@H]3c3ccc(O)cc3)cc2)[C@@]12C(=O)Nc1ccc(I)cc12`, the composite z-score in test [1] was -0.493; in [2] it was 0.942; in test [3] it was -0.0958; in test [4], 0.59; in test [5], 0.929; in test [6], 0.782. The composite z-score in test [7] was 1.24; in test [9], -0.0364; in test [10], -0.34; in [11], 1.54; in test [15], 1.95; in test [17], -0.203. Also, the composite z-score in test [18] was 1.46; in test [19], 1.07; in [20], -0.119. The z-score is -0.627 (inactive) in test [8]; 0.825 (inactive) in test [12]; 0.267 (inactive) in test [13]; 3.14 (inactive) in test [14]; 0.553 (inactive) in [16].

As to `CN1C(=O)C2C=CC(C(O)c3ccc([N+](=O)[O-])cc3)N(N3CCCCC3)C2C1=O` (stereo not given), the composite z-score is 1.11 in test [1]; -0.306 in [2]; 0.132 in test [3]; 0.695 in test [4]; 1.6 in test [5]; 1.3 in test [6]. For the same molecule, the composite z-score in test [7] was 0.961; in test [9] it was 1.36; in test [10] it was -0.365; in [11], 0.957; in [15], 2.69; in test [17] it was 0.347. The composite z-score in test [18] was -0.245; in [19], 1.07; in [20], 0.161. Besides, the z-score in [8] was 0.198 (inactive); in test [12], 0.462 (inactive); in [13], 0.647 (inactive); in test [14], 0.19 (inactive); in test [16], -1.74 (inactive).

Regarding `COc1ccc(C(=O)Nc2ccc(CN3C(=O)[C@]4(O[C@H](CCO)[C@@H]([Si](C)(C)c5ccc(OC)cc5)[C@@H]4C)c4ccccc43)cc2)cc1`, the composite z-score was -0.329 in test [1]; 0.0876 in [2]; -0.087 in test [3]; 0.245 in test [4]; 0.561 in [5]; 0.77 in test [6]. The composite z-score in test [7] came out at 0.836; in test [9], 0.305; in test [10] it was 0.432; in test [11], 1.47; in test [15], 2.17; in [17], 0.0412. Further, the composite z-score in [18] is 0.827; in test [19], 1.13; in test [20], -0.183. Further, the z-score in test [8] is -4.05 (inactive); in [12] it was -0.0534 (inactive); in test [13] it was -12.2 (active); in test [14] it was 1.62 (inactive); in [16], -0.324 (inactive).
